Laboratory results taken from PubChem BioAssay (NCI).
The panel holds about 79,000 compounds, 15% with a hit somewhere; the sample as a whole holds those more often. Activity calls are given as the source filed them. Rule as the data show it: active = growth inhibition above about 70%; inactive = the rest.

Columns and labels:
[1] = NCI Yeast Anticancer Drug Screen. Data for the rad52 strain (AID 147);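 also: 0% = growth of vehicle-treated control cultures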; conditions: S. cerevisiae rad52 mutant growth inhibition, hits give high values
Procedure, shortened: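 Read-out: growth inhibition versus vehicle-treated controls. Cells were a DNA repair-deficient yeast strain treated with compounds.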

[2] = NCI Yeast Anticancer Drug Screen. Data for the wt1 strain (AID 149);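 also: 0% = growth of vehicle-treated wt1 cultures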; conditions: S. cerevisiae wt1 strain (SPY 50644) growth inhibition, hits give high values
Procedure, shortened: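 Yeast wt1 strain exposed to compounds; growth inhibition measured relative to vehicle-treated controls.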

[3] = NCI Yeast Anticancer Drug Screen. Data for the rad50EPP+ strain (AID 151);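 also: 0% = growth of vehicle-treated control cultures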; conditions: S. cerevisiae rad50 mutant strain, hits give high values
Procedure, shortened: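 Growth inhibition read against vehicle controls in rad50EPP+ yeast, a strain altered in DNA damage repair, after compound exposure.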

[4] = NCI Yeast Anticancer Drug Screen. Data for the rad50 strain (AID 155);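 also: 0% = growth of vehicle-only cultures of the same strain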; conditions: S. cerevisiae rad50 strain growth inhibition, hits give high values
Procedure, shortened: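 Yeast carrying a defined DNA repair defect were exposed to test compounds, and growth was compared with vehicle-treated controls to give percent inhibition.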

[5] = NCI Yeast Anticancer Drug Screen. Data for the mec2-1 strain (AID 157); conditions: S. cerevisiae mec2-1 strain, hits give high values
Procedure, shortened: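 Yeast mec2-1 mutant treated with compound. Readout: growth inhibition vs vehicle controls.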

[6] = NCI Yeast Anticancer Drug Screen. Data for the rad14 strain (AID 159);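 also: 0% = growth of vehicle-treated control cultures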; conditions: S. cerevisiae rad14 strain growth inhibition, hits give high values
Procedure, shortened: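 Yeast cells carrying a defined DNA-repair defect were exposed to compounds, and growth inhibition was calculated relative to vehicle-treated control cultures.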

[7] = NCI Yeast Anticancer Drug Screen. Data for the sgs1 mgt1 strain (AID 161);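 also: 0% = growth of cultures given vehicle only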; conditions: S. cerevisiae sgs1 mgt1 strain, hits give high values
Procedure, shortened: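 Mutant yeast exposed to compound; growth scored against vehicle-only wells.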

[8] = NCI Yeast Anticancer Drug Screen. Data for the CLN2oe strain (AID 163);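 also: 0% = growth of vehicle-only control cultures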; conditions: S. cerevisiae CLN2oe strain, hits give high values
Procedure, shortened: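 Read-out: yeast growth inhibition, expressed relative to vehicle-only controls. The strain bears an engineered cell-cycle alteration.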

[9] = NCI Yeast Anticancer Drug Screen. Data for the cln2 rad14 strain (AID 165);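 also: 0% = growth equal to vehicle treated cultures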; conditions: S. cerevisiae cln2 rad14 strain, hits give high values
Procedure, shortened: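 cln2 rad14 yeast strain; compound exposure; growth inhibition read vs vehicle controls.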

[10] = NCI Yeast Anticancer Drug Screen. Data for the bub3 strain (AID 167); conditions: S. cerevisiae bub3 mutant strain, hits give high values
Procedure, shortened: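 Compounds were applied to a genetically altered yeast strain carrying a cell-cycle control defect. Growth inhibition was scored against vehicle-treated controls.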

[11] = NCI Yeast Anticancer Drug Screen. Data for the wt2 strain (AID 169);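 also: 0% = growth of vehicle-treated yeast cultures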; conditions: S. cerevisiae wt2 strain growth inhibition, hits give high values
Procedure, shortened: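 Read-out: growth inhibition versus vehicle-treated control cultures after compound exposure of the yeast strain.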

[12] = NCI Yeast Anticancer Drug Screen. Data for the mlh1 strain (AID 171);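 also: 0% = growth of vehicle-treated control cultures of the same strain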; conditions: S. cerevisiae mlh1 strain growth inhibition, hits give high values
Procedure, shortened: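 Read-out: growth inhibition versus vehicle controls. Strain: engineered yeast with a defined DNA repair or cell cycle defect, compound-treated.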

[13] = NCI Yeast Anticancer Drug Screen. Data for the sgs1 strain (AID 173);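 also: 0% = growth of vehicle-only control cultures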; conditions: S. cerevisiae sgs1 mutant, hits give high values
Procedure, shortened: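 Read-out: yeast growth inhibition relative to vehicle controls, following compound exposure of a strain with a defined DNA repair/cell cycle alteration.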

[14] = NCI Yeast Anticancer Drug Screen. Data for the mlh1 rad18 strain (AID 175); conditions: S. cerevisiae mlh1 rad18 strain growth inhibition, hits give high values
Procedure, shortened: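 Yeast w/ defined DNA-repair lesions; compound exposure; growth vs vehicle controls → % inhibition.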

[15] = NCI Yeast Anticancer Drug Screen. Data for the rad18 strain (AID 177); conditions: S. cerevisiae rad18 mutant growth inhibition, hits give high values
Procedure, shortened: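 Readout: growth inhibition vs vehicle controls. Cells: genetically altered yeast strain, DNA repair defect.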

[16] = at 5.0 µM (retest, dose inferred, filed as 0.5)
[17] = at 50.0 µM (retest, dose inferred, filed as 5.0)

Measured: growth inhibition

CCCCCCCCCCC(=O)Cl
active: [2]; at 100.0 µM 85% | [4]; [16] 100% | [4]; [17] 98% | [5]; [16] 100% | [5]; [17] 98% | [5]; at 100.0 µM 83% | [6]; at 100.0 µM 88% | [8]; at 100.0 µM 77% | [11]; at 100.0 µM 82% | [12]; at 100.0 µM 82% | [13]; at 100.0 µM 90% | [14]; [16] 100% | [14]; [17] 99% | [15]; at 100.0 µM 89%
inactive: [1]; at 1.2 µM 13% | [1]; at 3.7 µM 13% | [1]; at 11.0 µM 12% | [1]; at 33.0 µM 9% | [1]; at 100.0 µM 31% | [2]; at 1.2 µM 9% | [2]; at 3.7 µM -2% | [2]; at 11.0 µM -5% | [2]; at 33.0 µM -5% | [3]; at 1.2 µM 18% | [3]; at 3.7 µM 22% | [3]; at 11.0 µM 25% | [3]; at 33.0 µM 40% | [3]; at 100.0 µM 46% | [4]; at 1.2 µM 14% | [4]; at 3.7 µM 18% | [4]; at 11.0 µM 2% | [4]; at 33.0 µM 9% | [4]; at 50.0 µM 58.2% | [4]; at 100.0 µM 29% | [5]; at 1.2 µM -1% | [5]; at 3.7 µM 7% | [5]; at 11.0 µM -9% | [5]; at 33.0 µM -23% | [5]; at 50.0 µM 7.75% | [6]; at 1.2 µM -1% | [6]; at 3.7 µM -2% | [6]; at 11.0 µM -8% | [6]; at 33.0 µM 39% | [7]; [16] -18% | [7]; [17] 36% | [7]; at 50.0 µM 56.9% | [8]; at 1.2 µM -4% | [8]; at 3.7 µM -9% | [8]; at 11.0 µM -25% | [8]; at 33.0 µM -18% | [9]; [16] 36% | [9]; [17] 58% | [9]; at 50.0 µM 31.9% | [10]; at 1.2 µM -9% | [10]; at 3.7 µM -4% | [10]; [16] 16% | [10]; at 11.0 µM -34% | [10]; at 33.0 µM -33% | [10]; [17] 64% | [10]; at 50.0 µM 12.1% | [10]; at 100.0 µM 54% | [11]; at 1.2 µM 5% | [11]; at 3.7 µM 1% | [11]; at 11.0 µM -4% | [11]; at 33.0 µM -2% | [12]; at 1.2 µM 14% | [12]; at 3.7 µM 7% | [12]; at 11.0 µM 5% | [12]; at 33.0 µM 2% | [13]; at 1.2 µM 18% | [13]; at 3.7 µM 14% | [13]; at 11.0 µM 15% | [13]; at 33.0 µM 25% | [14]; at 50.0 µM -13.4% | [15]; at 1.2 µM 25% | [15]; at 3.7 µM 21% | [15]; at 11.0 µM 15% | [15]; at 33.0 µM 9%
